FMDV antiviral = antivirals against foot and mouth disease virus | FMDV antiviral cell-based qHTS | Potency, µM (highest dose often 57.9 µM), for inactives: at the highest dose activity change, negative = inhibition, most hits filed as inhibitors | actives 1.2% (n = 410,000) | AID 1159524; calls by dose curve; tested in HEK293T cells; note: read-out not given here; potency is the fitted concentration of half-maximal effect; nearly all actives have a fitted effect of over 45% in size
Giardia FBPA inh = inhibitors of Giardia lamblia fructose-1,6-bisphosphate aldolase. purified Giardia FBPA. Potency, µM (doses to about 59.6 µM), for the others: at the highest dose activity, negative = inhibition, most hits filed as inhibitors. actives 0.71% (n = 290,000). AID 2451; note: potency is the fitted concentration of half-maximal effect; nearly all actives have a fitted effect of over 55% in size
Target sequence (A8B2U2 whole entry, looked up): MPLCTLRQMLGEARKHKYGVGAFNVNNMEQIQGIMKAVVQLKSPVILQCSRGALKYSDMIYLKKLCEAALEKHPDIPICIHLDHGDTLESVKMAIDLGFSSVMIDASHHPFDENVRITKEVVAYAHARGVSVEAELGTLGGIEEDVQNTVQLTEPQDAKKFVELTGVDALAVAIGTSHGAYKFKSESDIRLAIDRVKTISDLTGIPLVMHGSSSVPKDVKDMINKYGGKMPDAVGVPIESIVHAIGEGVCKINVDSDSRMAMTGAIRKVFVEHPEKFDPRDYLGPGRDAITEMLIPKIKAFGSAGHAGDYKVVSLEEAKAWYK
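Giardia FBPA (40 nM reagent) was preincubated 10 min at RT with compound (up to 57.5 uM final), then substrate plus GAPDH/TPI/NAD/arsenate coupling system with diaphorase/resazurin was added; resorufin fluorescence (525/598 nm) was read after 20 min.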
Vaccinia Venus = inhibitors of vaccinia virus (Venus reporter); Vaccinia virus Venus reporter expression, fluorescence; Potency, µM (series often up to 36.5 µM), for the others: top-dose activity change, negative = inhibition, actives largely listed as inhibitors; actives 0.46% (n = 330,000); calls by dose curve; tested in A549 cells; note: potency is the fitted concentration of half-maximal effect; nearly all actives have a fitted effect of over 30% in size
HCV inh = inhibitors of hepatitis C virus infection. Huh7.5.1 HCVcc-Cre infection, luciferase reporter, 44 h. Potency, µM (doses to about 41.8 µM), for inactives: at the top dose activity change, negative = inhibition, hits mostly inhibitors. actives 3.4% (n = 340,000); note: potency is the fitted concentration of half-maximal effect
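Compounds are dispensed onto cells plated 4 h earlier at 1,000 per well, with HCVcc-Cre virus (about 0.5 moi) added next. Following 44 h of culture, luminescent signal is measured for 15 sec after 15 min with substrate at room temperature.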
HCMV inh = inhibitors of human cytomegalovirus. HFF cells, HCMV-luciferase reporter, 72 h; stronger effect = lower value. activity change, negative = inhibition, % at 57.5 µM. actives 4.5% (n = 410,000); in the data active = activity change below about -60%; inconclusive = no clear call, values can overlap the other calls; inactive = above about -39%
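Luciferase read-out from HCMV-luciferase-infected HFFs (MOI 1 PFU/cell) 72 h post infection at 37C; compounds added after 16 h cell attachment; activity normalized between buffer-only basal and Salinomycin (10uM) inhibitor controls.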
VACV mCherry inh = inhibitors of vaccinia virus infection (mCherry reporter signal); Vaccinia virus mCherry reporter infection, fluorescence; Potency, µM (top dose mostly 36.5 µM), inactives show at the highest dose activity change, negative = inhibition, hits mostly inhibitors; actives 0.63% (n = 310,000); AID 720579; calls by dose curve; tested in A549 cells; note: potency is the fitted concentration of half-maximal effect; nearly all actives have a fitted effect of over 35% in size
Active calls of the source: *; i = inactive; u = inconclusive; x = no result shown. A selection: hits, their analogues and other compounds. The true share with any hit is near 7.5%. Unless noted, calls come from the whole dose curve; as a rule, active = well fitted curve in the direction sought with a large enough effect; inconclusive = small, poorly fitted or top-dose-only effect, or another doubt; inactive = no such curve, though single readings can be large; an effect the other way counts as inactive or inconclusive. % is set by controls: 0 for no effect and ±100 for the full control effect.

SMILES | FMDV antiviral | Giardia FBPA inh | Vaccinia Venus | HCV inh | HCMV inh | VACV mCherry inh
CC(C)Oc1cccc(C(=O)Nc2ccc(N3CCN(C)CC3)cc2)c1 | 56% | 4% | x | -15% | 44 | x
CC(C)(C)OC(=O)N/N=C/c1cc(N=Nc2ccccc2)ccc1O | u | 4% | -26% | 32µM* | 14 | u
COc1cccc(CNn2c(-c3cccc(C)c3)nc3ccccc3c2=O)c1 | x | -6% | -9% | u | -73* | i
CCCOc1ccccc1C1NC(=O)NC(C)=C1C(=O)OCc1ccccc1 (stereo not given) | u | -10% | -18% | u | u | -29%
CCCCCCSc1nnc(-c2cnn(-c3ccccc3)c2-n2cccc2)n1C | -21% | -2% | 10µM* | u | -28 | 10µM*
Cc1ccc(C(=O)Nc2ccc(C(=O)/C=C/c3cccs3)cc2)cc1 | 34% | 1% | x | -16% | 1 | x
CC(=O)Nc1ccc2c(c1)Cc1c(F)cccc1-2 | 98% | x | -19% | 10µM* | 7 | -20%
Cc1ccccc1NC(=O)C1CCN(C(=O)c2cnn(-c3ccccc3)c2-n2cccc2)CC1 | -12% | x | -13% | x | -14 | i
CS(=O)(=O)Cc1ccc(C(=O)N2CCCC2c2cccs2)cc1 (stereo not given) | 40% | 1% | -4% | 8% | 0 | -3%
Cn1cc(-c2cc3n(n2)CCC(=O)N3CCCC(=O)Nc2ccccc2Cl)c2ccccc21 | -27% | x | -11% | x | -62* | -24%
O=C(Nc1ncc(Cc2ccc(SC(F)F)cc2)s1)c1ccc(OC(F)F)cc1 | u | 3% | u | u | -86* | -1%
O=C(CSc1nc2ccccc2c(=O)n1Cc1ccco1)NCc1ccco1 | x | -9% | -8% | 10µM* | 4 | i
CC(=O)N1CCC2(CC1)CCN(C(=O)Nc1cccc(C#N)c1)CC2 | -15% | 0% | x | x | x | x
CCOC(=O)c1cc(-c2ccccc2)n(-c2cccc(C(=O)Nc3ccc(F)c(F)c3)c2)c1C | u | x | -14% | x | u | -23%
O=C(/C=C/c1cccc(Cl)c1)c1nc2ccccc2[nH]1 | u | 0% | x | u | 3 | x
Cc1ccc(OCC(=O)N2CCN(c3nnc(-c4ccc(C)cc4)c4ccccc34)CC2)cc1 | u | 4% | x | 8.9µM* | -99* | x
O=C(NC1CCCCC1)Oc1cc2oc(=O)sc2cc1Cl | 25µM* | -17% | -6% | -6% | -20 | -21%
CCOC(=O)C1CCCN(S(=O)(=O)c2ccccc2)C1 (stereo not given) | 18% | 1% | x | 9% | 55 | x
CC1CCc2nc(NC(=O)CN3CCN(Cc4ccc5c(c4)OCO5)CC3)sc2C1 (stereo not given) | u | 11% | u | 32µM* | -63* | x
NC(=O)c1ccsc1NC(=O)COC(=O)Cc1ccccc1 | u | x | x | 10% | -33 | x
CCSc1nnc(-c2cnn(-c3ccccc3)c2-n2cccc2)n1C | 2% | -2% | -5% | -9% | -29 | x
COc1ccc(C)cc1NC(=O)CSc1nnc(-c2ccc(C)cc2)o1 | -29% | -1% | x | -17% | 123 | x
CCN1CCN(c2cc3c(cc2F)c(=O)c(S(=O)(=O)c2cc(C)cc(C)c2)cn3CC)CC1 | 6% | x | -19% | x | -2 | -8%
CCN(CC)C1CCN(C(=O)c2cnn(-c3nccc(-c4ccco4)n3)c2C(C)C)C1 (stereo not given) | -2% | x | -4% | x | x | -11%
CCNC(=O)c1ccc(-n2c(-c3ccccc3)cc3c2CCCCC3)cc1 | 21% | x | -13% | x | -15 | -8%
CCC1Nc2ncnc(N3CCN(c4ccccc4)CC3)c2N(Cc2ccc(C)cc2)C1=O (stereo not given) | -14% | x | -24% | 2.8µM* | 14 | -20%
CCCCc1c(C)c(C#N)c2[nH]c3ccccc3n2c1=O | 22µM* | u | -15% | -17% | -73* | x
Cc1ccc(-c2nnc(N3CCN(C(=O)COc4cccc(C)c4)CC3)c3ccccc23)cc1 | 25µM* | 10% | u | u | -34 | u
CC(C)c1ccc(C2c3c(-c4ccccc4O)n[nH]c3C(=O)N2Cc2ccncc2)cc1 (stereo not given) | -22% | x | -27% | x | -79* | -25%

From PubChem BioAssay
